# Measurements reported in PubChem BioAssay AID2283112 (EPA ToxCast).
# Results filed as inconclusive are left out. Calls of active or inactive are those of the source. How the source made its calls: active means hit-call score of the fitted dose curve at least 0.9, where 1 is the maximum; inconclusive means response in the unintended direction; inactive means score below 0.9.
# Target: rat CYP1A1, Cyp1a1 (gene 24296) (UniProt P00185)
# Test: NVS_ADME_rCYP1A1: NovaScreen (NVS) CYP450-related Enzyme Activity (ADME) Assay for rat CYP1A1
# Method: NVS_ADME_rCYP1A1 is a biochemical, single-readout assay that uses extracted gene-proteins from baculovirus-insect cells in a cell-free assay. Measurements were taken 1 hour after chemical dosing in a 96-well plate.NVS_ADME_rCYP1A1 is one of one assay component(s) measured or calculated from the NVS_ADME_rCYP1A1 assay. It is designed to make measurements of enzyme activity, a form of enzyme reporter, as detected with fluorescence intensity signals by Fluorescence technology.Data from the assay component NVS_ADME_rCYP1A1 was analyzed into 1 assay endpoint. This assay endpoint, NVS_ADME_rCYP1A1, was analyzed in the positive analysis fitting direction relative to Acetonitrile as the negative control and baseline of activity. Using a type of enzyme reporter, loss-of-signal activity can be used to understand changes in the enzymatic activity as they relate to the gene Cyp1a1. Furthermore, this assay endpoint can be referred to as a primary readout, because this assay has produced multiple assay endpoints where this one serves a enzymatic activity function. To generalize the intended target to other relatable targets, this assay endpoint is annotated to the cyp intended target family, where the subfamily is xenobiotic metabolism. […]
# rat CYP1A1, Cyp1a1 (gene 24296), sequence (P00185 whole entry, looked up): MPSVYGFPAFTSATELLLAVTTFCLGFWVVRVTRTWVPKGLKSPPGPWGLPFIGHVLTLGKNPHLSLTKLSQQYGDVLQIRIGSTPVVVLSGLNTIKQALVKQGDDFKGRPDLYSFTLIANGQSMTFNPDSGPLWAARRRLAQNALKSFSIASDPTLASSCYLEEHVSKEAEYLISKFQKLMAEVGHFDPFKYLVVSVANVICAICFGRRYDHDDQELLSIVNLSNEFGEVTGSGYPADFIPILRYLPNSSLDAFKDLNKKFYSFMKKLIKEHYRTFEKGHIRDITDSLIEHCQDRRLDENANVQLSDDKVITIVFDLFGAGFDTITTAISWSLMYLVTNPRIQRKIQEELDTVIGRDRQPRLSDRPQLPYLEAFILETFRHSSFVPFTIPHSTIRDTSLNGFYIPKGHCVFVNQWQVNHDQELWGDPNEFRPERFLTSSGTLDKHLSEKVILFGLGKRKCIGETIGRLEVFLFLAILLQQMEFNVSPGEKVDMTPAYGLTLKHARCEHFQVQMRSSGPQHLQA
smiles,measurement,value
C=CCOC(Cn1ccnc1)c1ccc(Cl)cc1Cl (stereo unspecified),AC50,7.73 µM (active)
